Assay outcomes from PubChem BioAssay.
This is one part of a sample in which hits are shown more often than they occur.
Tgondii IFNg: T. gondii growth inhibition with IFN-gamma, primary screen, cell-based | activity change, negative = inhibition, % (concentration not given with the values) | Toxoplasma gondii growth in IFN-gamma-treated host cells; active compounds read low | AID 1259416, 2018 | 69,000 tested, 3.8% active; in the data active = activity change below about -70%, passing the limit was not always enough;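 note: host cells are HeLa cells infected with Toxoplasma gondii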
Numbers stand for hits; 0 = inactive.

SMILES	Tgondii IFNg
O=C(O)CCN1C(=O)c2ccc(Br)cc2C1=O	0
Cc1onc(-c2c(F)cccc2Cl)c1C(=O)ON=C1C2CC3CC(C2)CC1C3	-85
CC(C)c1nc(CN(C)C(=O)c2cnn(Cc3ccccc3)c2)cs1	0
CN(C)C(=O)N1CCC2(CC1)CC(CC(=O)Nc1cccnc1)c1ccccc1O2 (stereo unspecified)	-113
O=C(O)CCCCCNS(=O)(=O)/C=C/c1ccccc1	0
CN1CCN2CCN(C(=O)c3ccc(-c4ccccc4)[nH]3)CC2C1=O (stereo unspecified)	0
CNCCCCc1cnc(C)c2[nH]c3ccccc3c12	-94.6
Cc1ccc(S(=O)(=O)Nc2cncc(C(=O)Nc3cccc(F)c3)c2)c(C)c1	0
COc1ccc(-c2cc3cccnc3n2CCC#N)cc1	0
CCCCCC#CC(=O)Nc1nc2cc(C)c(C)cc2[nH]1	0
Cc1cccc(CN2CCCC3(CCN(S(=O)(=O)c4ccc(F)cc4)C3)C2)n1 (stereo unspecified)	0
CC(c1cccc(-c2nccn2CCc2cn[nH]c2)c1)N(C)C (stereo unspecified)	0
Cc1ccc(CCNC(=O)c2cc3cc(S(=O)(=O)N(C)C)ccc3n2Cc2ccncc2)cc1	0
Cc1nc2ncccn2c1C(=O)NCc1cnn(-c2cccc(F)c2)c1	0
COc1cncc(C(=O)Nc2ccc(Cl)cc2C)c1	0
CN(C)CC/C=C1/c2ccccc2Sc2ccc(Cl)cc21	0
CC(C)NC(=O)N1CCC(c2cc3c(ncn3C)c(NCc3ccccc3)n2)CC1	0
Cc1[nH]n(-c2ccccc2)c(=O)c1C(=O)c1ccccc1	0
CCCCOc1ccc(S(=O)(=O)NCCc2sc(-c3ccc(OC)cc3)nc2C)cc1	0
CCC(=O)N1CCC(C#Cc2ccnc(Nc3ncccn3)c2)CC1	0
COc1ccc(S(=O)(=O)Nc2ccc3c(c2)C(=O)N([C@H](C)CO)C[C@@H](C)[C@@H](CN(C)S(=O)(=O)c2ccc(Cl)cc2)OCCCC[C@@H](C)O3)cc1	-110
O=C1CN(C(=O)CN2CCCC(COc3ccccc3F)C2)c2ccccc2N1 (stereo unspecified)	0
O=C(Nc1cc(-c2ccccn2)no1)c1cccc2[nH]ccc12	0
Cc1cccc(CN2CCC(CNc3nc(-c4ccc(Cl)cc4)nc4ccccc34)CC2)c1	0
CC(C)c1ccc(CC(=O)NCC2(C)CCN(C)C2)cc1 (stereo unspecified)	0
SMILES	Tgondii IFNg
COc1ccc(Oc2cccc(Cl)c2CNC(=O)CSCC(=O)O)cc1	0
CC(C)N1CCNC(=O)C1CC(=O)N(C)Cc1csc(-c2ccccc2)n1 (stereo unspecified)	0
CC(C(=O)N(C)C)N(C)Cc1nn(C)c2cccc(Cl)c12 (stereo unspecified)	0
CN1C(=O)COc2ccc(C(=O)Nc3nnc(CCc4ccccc4)s3)cc21	0
CCN(CC)C(=O)C1Cn2ccnc2C2(CCN(Cc3cccs3)CC2)O1 (stereo unspecified)	0
COc1cc(-c2coc3cc(OCc4ccccc4)c(OC)c(O)c3c2=O)cc(OCc2ccccc2)c1OC	-79
O=C(c1cc2c(s1)CCCCC2)N1CC[C@H](O)[C@@H](O)C1	0
CC(=O)N1C[C@H](C(N)=O)[C@@H](c2ccc(CN(C)Cc3c(C)nc4c(C)cccn34)cc2)C1	0
CCOc1cccc(C2c3[nH]c4ccccc4c3CCN2C(=O)c2cccs2)c1 (stereo unspecified)	0
CN1CCN(c2cc(N(C)CCCn3cccn3)nc(N)n2)CC1	0
CC(c1ccncc1)N(C)Cc1cccc2nonc12 (stereo unspecified)	0
CCN1CCN(C(=O)c2nc(-c3ccc(Cl)cc3)n3c2CCCCC3)CC1	0
CC1CCN(c2ncnc3c2cnn3CC(=O)NCc2ccc(Br)cc2)CC1	-94
Cc1ccc2[nH]c(CCCNS(=O)(=O)NCc3ccccc3)nc2c1C	0
Cn1c(-c2ccc(Cl)cc2)cs/c1=N\C(=S)NCCc1ccccc1	0
CCOC(=O)c1c(C)[nH]c(-c2ccccc2)c1-c1ccccc1	0
CCn1ccc(C(=O)NC2CCc3ccc(S(=O)(=O)NC4CCCC4)cc32)n1 (stereo unspecified)	0
CCOc1ccccc1C(=O)N1CCC2(CC1)Nc1ccc(Cl)cc1-n1cccc12	-103.9
COc1cccc(-c2ccc3c(c2)[C@H]2[C@H](CCN2C(=O)c2ccccc2F)[C@@H](CO)N3C)c1	0
CCCCOc1cc(C(=O)NCCN(CC)CC)c2ccccc2n1	0
CN(Cc1ccccc1)C(=O)c1cc2cccnc2n(Cc2ccccc2)c1=O	0
CC(Cc1cnccn1)Nc1nc(CCN)nc2ccccc12 (stereo unspecified)	0
Cc1nc(CC(NC(=O)c2cc(C(C)(C)C)[nH]n2)c2ccc(Cl)cc2)cc(=O)[nH]1 (stereo unspecified)	0
Clc1ccc(-c2nccn2-c2ccc3n[nH]nc3c2)cc1	0
O=C(NCc1ccc(F)cc1F)c1c(O)c2cccnc2n(-c2cccc(F)c2)c1=O	0
SMILES	Tgondii IFNg
COc1ccccc1C(=O)Nc1cc2cc(Br)ccc2oc1=O	0
Cc1ccc(Nc2nc(C(=O)Nc3ccc(F)cc3F)nc3ccccc23)cc1	0
COc1ccc(-c2nc3ccc(C4=NNC(=O)CC4C)cc3[nH]2)cc1 (stereo unspecified)	0
COCCc1ncc(CN(Cc2ccncc2)Cc2ccc3c(c2)OCO3)cn1	-71.3
OC(Cn1c(=NC2CCCCC2)sc2ccccc21)c1ccccc1 (stereo unspecified)	-72.0
COc1ccc(N(Cc2nc(-c3ccccc3)oc2C)S(=O)(=O)c2ccc(C)cc2)cc1	0
CCS(=O)(=O)N1Cc2nccn2CC(Cn2cccn2)C1 (stereo unspecified)	0
CC(C)(C)OC(=O)N1CCc2[nH]nc(Nc3ccccc3)c2C1	0
COc1ccc(C(=O)N2C[C@H]3CC=CC[C@H]3C2)cc1N1CCOCC1	0
CCc1cc(CN2CCCCC2c2nc3ccc(F)cc3[nH]2)on1 (stereo unspecified)	0
O=c1cc(Nc2cccc(C(F)(F)F)c2)nc[nH]1	-102.8
CO[C@H]1CN(Cc2cnn(-c3ccc(C)c(C)c3)c2)CC[C@H]1N	0
CCOC(=O)Nc1nc2ccccc2[nH]1	0
O=C(c1ccc(F)cc1)N1CCc2c([nH]c3ccccc23)C1c1cccnc1 (stereo unspecified)	0
CC(=O)O[C@H]1C(=O)[C@@]2(C)[C@H]([C@H](OC(=O)c3ccccc3)[C@]3(O)C[C@H](OC(=O)[C@H](O)C(NC(=O)c4ccccc4)c4ccccc4)C(C)=C1C3(C)C)[C@]1(OC(C)=O)CO[C@@H]1C[C@@H]2O (stereo partly specified)	-96
CC(=O)[C@]1(O)Cc2c(O)c3c(c(O)c2[C@@H](O[C@H]2C[C@H](N)[C@H](O)[C@H](C)O2)C1)C(=O)c1ccccc1C3=O	0
Cc1nc(-c2ccc(OCc3ccc(F)cc3)cc2)cs1	0
COc1cccc(CN(C)Cc2csc(C(C)C)n2)c1O	0
Cc1noc(C)c1CN1CCC2(CCC(=O)N2CCN(C)C)CC1	-82.3
Cc1ccc(Nc2nc(C(=O)Nc3ccc(F)cc3C)nc3ccccc23)cc1	0
CCOC(=O)N1CCC2(CC1)N=C(c1ccccc1O)CC(c1cc(Cl)ccc1O)N2 (stereo unspecified)	0
Cc1ccc(-c2ccnc(N3CCC(N4CCC(O)CC4)CC3)n2)c(C)n1	0
C=C1SC(Nc2c(C)cccc2C)=NC12CCCCC2	-81
Fc1ccc(-c2nc(-c3ccccc3)oc2-c2ccc(F)cc2)cc1	0
CCCc1[nH]ncc1C(=O)N1C[C@@H]2[C@H](C1)[C@H]1CC[C@@H]2O1	0
CO[C@H]1CCN(Cc2ccc3c(c2)OCO3)[C@H]1Cc1cccnc1	0
Cn1c(=O)c2c(nc(SCC(=O)Nc3nc(-c4cccs4)cs3)n2C)n(C)c1=O	-103
O=C(N1CCCCC1)C12CC3CC(CC(C3)C1)C2	0
Cc1oc(-c2ccccc2Cl)cc1C(=O)N1CCCCC1CO (stereo unspecified)	0
